RecA intein inh = Mtb RecA intein splicing inhibition; P9WHJ3; cell-free RecA intein splicing, fluorescence; inhibition, % (no concentration beside the values); actives 0.75% (n = 290,000); in the data active means inhibition above about 30%; inconclusive means no clear call, values can overlap the other calls
Mtb bLac sens = beta-lactam sensitization of Mtb H37Rv. AID 434955. actives 0.27% (n = 330,000). M. tuberculosis H37Rv growth with meropenem, percent inhibition. inhibition, % at 25 µM; call rule not given here;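 further: growth measured after seven days incubation then overnight dye step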
GDH-TPI counter = counter-screen for M. tuberculosis FBA inhibitors: GDH-TPI coupled enzymes | GDH-TPI coupled enzyme counterscreen, NADH absorbance | inhibition, % at 4.8 µM | actives 1.2% (n = 360,000) | AID 588335; in the data active means inhibition above about 30%
Rv3671c protease = inhibitors of M. tuberculosis serine protease Rv3671c | P9WHR9 | inhibition, % at 5.96 µM | actives 0.048% (n = 320,000) | AID 2606; in the data active means inhibition above about 38%;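 further: extracellular domain of Rv3671c used as enzyme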
FBA Mtb inh = inhibits M. tuberculosis FBA enzyme. inhibition, % at 1 µM. actives 2.3% (n = 360,000). P9WQA3. purified M. tuberculosis FBA, fluorescence read-out; in the data active means inhibition above about 27%
Target sequence (P9WQA3 whole entry, looked up): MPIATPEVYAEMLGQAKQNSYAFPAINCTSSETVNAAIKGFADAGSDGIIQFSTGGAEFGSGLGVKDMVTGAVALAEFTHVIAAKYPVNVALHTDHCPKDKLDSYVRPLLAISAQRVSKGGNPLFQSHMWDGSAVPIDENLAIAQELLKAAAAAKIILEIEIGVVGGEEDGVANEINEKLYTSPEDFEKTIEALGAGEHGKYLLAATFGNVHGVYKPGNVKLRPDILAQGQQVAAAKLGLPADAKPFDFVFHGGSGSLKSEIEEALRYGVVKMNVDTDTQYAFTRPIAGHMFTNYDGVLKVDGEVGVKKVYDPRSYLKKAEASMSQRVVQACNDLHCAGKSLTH
Mtb UGM inh = blocks M. tuberculosis UGM enzyme | purified UGM, fluorescence polarization probe displacement | inhibition, % at 10 µM | actives 0.06% (n = 320,000) | AID 504406; in the data active means inhibition above about 10%, passing the limit was not always enough; inconclusive means no clear call, values can overlap the other calls
Large screens that a line does not name were inactive. Compounds with a hit are over-represented: about 4% of the library has one in this group of screens.

O=C(O)c1cccc(-c2nc3ccccc3[nH]2)c1	FBA Mtb inh 112.3
CC(C)CCNc1nc(N)c([N+](=O)[O-])c(NCCO)n1	GDH-TPI counter 49.7
O=C(O)c1cc2ccc3ccccc3c2oc1=O	FBA Mtb inh 196
NC(=O)c1ccc(N=Cc2c(O)n(Cc3ccco3)c(=O)[nH]c2=O)cc1	GDH-TPI counter 36
Cc1cc(-c2ccc(C(C)C)c(S(=O)(=O)N3CCC(C)CC3)c2)on1	none
COc1ccc(C(=O)N/C(=C/c2cccs2)c2nc3ccccc3[nH]2)cc1OC	GDH-TPI counter 47.5
CCOC(=O)N1C/C(=C\c2ccccc2)C(=O)/C(=C/c2ccccc2)C1	none (no result: Mtb bLac sens, Rv3671c protease, Mtb UGM inh)
Clc1ccc(-c2ccc(C=Nc3ccc(N4CCOCC4)cc3)o2)cc1	GDH-TPI counter 32
Cc1cc(=O)oc2cc(Nc3ccccc3)ccc12	none (no result: Mtb UGM inh)
Cc1cccc(-n2c(O)c(C=NC3CCS(=O)(=O)C3)c3ccccc3c2=O)c1C (stereo unspecified)	GDH-TPI counter 31
CNc1ccc2ncc(-c3cccc(C(=O)N(C)C)c3)n2n1	FBA Mtb inh 155.8 (no result: RecA intein inh, Mtb bLac sens, Rv3671c protease, Mtb UGM inh)
COc1ccc(/C=C(\C#N)C(=O)Nc2cccnc2)cc1	GDH-TPI counter 32
CC(C)C(=O)Nc1nc(-c2ccc(S(=O)(=O)N3CCOCC3)cc2)cs1	FBA Mtb inh 59.1
CC(/C=N/NC(=O)Cc1cccs1)=C\c1ccco1	GDH-TPI counter 33.7
Cc1cccc(NC(=O)c2cnc3scc(C)n3c2=O)c1	none
Cc1cccc(NC(=O)C2CC(=O)N/C(=N/N=C/c3ccco3)S2)c1 (stereo unspecified)	GDH-TPI counter 57
Cc1ccc(C(=O)NNC(=O)c2nn(-c3ccc(F)cc3)ccc2=O)cc1	GDH-TPI counter 33.3
O=C(Nc1ccccc1)C(=O)Nc1ccc2c(c1)N(C(=O)C1CC1)CCC2	none
CC(=NCc1ccco1)c1c(O)n(C2CCCCC2)c(=O)[nH]c1=O	none
COCCOC(=O)C1=C(C)NC(=O)NC1c1c(Cl)nc2c(C)cccn2c1=O (stereo unspecified)	none (no result: GDH-TPI counter, FBA Mtb inh)
N#Cc1nc(-c2ccccc2F)oc1NCc1ccccc1	FBA Mtb inh 142
CC(=O)C1=C(O)C(=O)N(Cc2ccccc2)C1c1cccs1 (stereo unspecified)	GDH-TPI counter 31
CC(C)(Oc1ccc(Cl)cc1)C(=O)NC1CC1	none
C/C(=N\NC(=O)c1ccccc1)c1c(O)n(C2CCCCC2)c(=O)[nH]c1=O	Mtb bLac sens inconclusive, GDH-TPI counter 37.9
O=C(Nc1cc(Cl)cc(Cl)c1)c1coc(=O)c(Br)c1	GDH-TPI counter 32.4, FBA Mtb inh 136.5
COc1ccc(C(C)=O)c(OC(=O)c2ccco2)c1	none
CC1(C)CC(=O)C2=C(C1)Nc1ccccc1NC2c1ccc(F)cc1 (stereo unspecified)	none
Cn1nc(C(C)(C)C)c([N+](=O)[O-])c1C(=O)NC1CCCCC1	none
COC(=O)COc1ccc(/C=C2/SC(=O)N(CC(=O)N3CCCC3)C2=O)cc1Br	GDH-TPI counter 36.1
COc1cc2oc3cc(C)oc(=O)c3c2cc1OC	FBA Mtb inh 142
CCOc1ccc(/C=C/c2nc(C#N)c(NCCCOC)o2)cc1	none
Cc1cc(C)cc(OC(C)C(=O)NCCCn2ccnc2)c1 (stereo unspecified)	none
CCc1ccc(/C=C2/C(=O)NC(=O)N2C(C)=O)cc1	GDH-TPI counter 40.0
CCN(CC)CCCNC(=O)c1ccc(S(=O)(=O)Nc2ccc(C)c(C)c2)cc1	none (no result: RecA intein inh)
O=C(CSC(=S)N1CCCC1)N/N=C/c1c(O)[nH]c(=S)[nH]c1=O	GDH-TPI counter 46 (no result: RecA intein inh)
CC1=NN(c2ccc(C(=O)O)cc2)C(=O)/C1=C/c1ccc(-c2ccccc2F)o1	none
O=S(=O)(c1ccc(Nc2ccc(-c3ccc4c(c3)OCCO4)nn2)cc1)N1CCCC1	GDH-TPI counter 34
CCNC(=O)C(=O)NCCC1CCCCN1S(=O)(=O)c1cccs1 (stereo unspecified)	FBA Mtb inh 130
C[N+](C)(C)CCC(=O)N1C/C(=C/c2ccccc2)C(=O)/C(=C\c2ccccc2)C1	GDH-TPI counter 40.5 (no result: RecA intein inh, Mtb bLac sens, Rv3671c protease, Mtb UGM inh)
Cc1ccc(NC(=O)CN2C(=O)N/C(=C\c3ccco3)C2=O)cc1	GDH-TPI counter 34 (no result: RecA intein inh)
Cc1c(CC(=O)N2CCC(C(=O)O)CC2)c(=O)oc2cc3c(cc12)CCC1(CCCCC1)O3	GDH-TPI counter 41, FBA Mtb inh active
CCN1C=C(C(=O)OC)C(c2cccc(C)c2)C(C(=O)OC)=C1	FBA Mtb inh active
CN1CCSc2ccc(C(=O)NCc3cccc(F)c3)cc21	FBA Mtb inh 113.0
CC1(CCC(=O)N2CCCC(Nc3ccc(F)cc3)C2)CC1 (stereo unspecified)	none
O=c1[nH]cccc1-c1nc2ccccc2n1Cc1ccccc1F	FBA Mtb inh 121.8
O=C(Nc1nc2ccc(F)cc2s1)c1cccs1	GDH-TPI counter 40.2
COc1ccc2[nH]c3c(=O)n(CCN4CCOCC4)cnc3c2c1	GDH-TPI counter 31, FBA Mtb inh 152
CN(C)c1ccc(C=C2C(=O)NC(=O)NC2=O)cc1	GDH-TPI counter 31 (no result: RecA intein inh, Mtb bLac sens, Rv3671c protease, Mtb UGM inh)
O=C(CCCN1C(=O)/C(=C\c2ccccc2)SC1=S)Nc1ccc(O)cc1	RecA intein inh 32
Cc1c(C)c2ccc(OCC(=O)N[C@@H](Cc3c[nH]c4ccccc34)C(=O)O)cc2oc1=O	none
CCc1cc2cc(C)ccc2nc1SCC(=O)N1CCN(C(=O)c2ccco2)CC1	none (no result: RecA intein inh)
Nc1c(C(=O)Nc2cccc(F)c2)nnn1-c1ccc2c(c1)OCCO2	none
O=C(NCc1nc2ccccc2[nH]1)c1cccs1	none
N#Cc1cc2c(nc1SCC(=O)O)CCCCC2	none
c1coc(-c2nc(-c3ccco3)c(-c3ccco3)nc2-c2ccco2)c1	FBA Mtb inh 32 (no result: RecA intein inh)
Cc1cn(C2CCCCC2)c(=O)[nH]c1=O	none (no result: RecA intein inh, Mtb bLac sens, Rv3671c protease, Mtb UGM inh)
COC(=O)C(C)Oc1cc(OC(C)C(=O)OC)c2c(C)c(Cl)c(=O)oc2c1 (stereo unspecified)	FBA Mtb inh active
CSC[C@H]1CN(c2ccc(Br)cc2)C(=O)[C@@H]1CC(=O)Nc1ccccc1	none (no result: RecA intein inh, Mtb bLac sens, Rv3671c protease, Mtb UGM inh)
Cc1cc(=O)oc(C)c1C(=O)NCCc1ccccc1	none
CC(=O)Nc1cccc(-c2cc3c(c4c2ccn4C)C2CCC3O2)c1 (stereo unspecified)	FBA Mtb inh 161 (no result: RecA intein inh, Mtb bLac sens, GDH-TPI counter, Rv3671c protease, Mtb UGM inh)
O=C(C[n+]1cccc(C(=O)N/N=C/c2cccc([N+](=O)[O-])c2)c1)c1ccccc1	none (no result: RecA intein inh, Mtb bLac sens, Rv3671c protease, Mtb UGM inh)
CCOC(=O)c1nnc2cc(C)nn2c1C	none
NS(=O)(=O)c1ccc(N/N=C/C=C/c2ccccc2[N+](=O)[O-])cc1	none
COCCCN1C(=O)C(CC(=O)NC(c2ccccc2)c2ccccc2)CC(C(=O)N(C(C)C)C(C)C)=C1C (stereo unspecified)	none (no result: RecA intein inh, Mtb bLac sens, GDH-TPI counter, Rv3671c protease, Mtb UGM inh)
Cc1cccnc1NC(=O)c1ccc(Cl)c(S(=O)(=O)N2CCCCC2)c1	none
COc1ccc(NC(=O)COC(=O)CNC(=O)C2CCCCC2)cc1OC	none (no result: RecA intein inh)
Cc1noc(C)c1S(=O)(=O)N1CCCC1C(=O)O (stereo unspecified)	none

Screening results deposited in PubChem by several laboratories.
